# Measured values taken from ChEMBL document CHEMBL4513216, “Probing the Open Global Health Chemical Diversity Library for Multistage-Active Starting Points for Next-Generation Antimalarials” (ACS Infect Dis, 2020).
# Among all 68,000 compounds or so, about 2,700 (4%) showed an effect of 50% or more. The list comes from a sample in which strong results are over-represented; it also holds similar structures and randomly drawn compounds.
# Tested on: Plasmodium berghei
# Assay: Screen against P. berghei liver stage (PbLuc), transformed with Luciferase, at 2uM
# Assay type: functional, HepG2
# Details: tested at 2 uM
row,Structure (SMILES),INHIBITION [%]
1,Cc1noc(C)c1CN1CC[C@@H]2O[C@@H](COCC(C)C)CC[C@@H]21,13.87
2,CN(CCCOc1ccccc1Cl)C(=O)CN1C(=O)CCNC1=O,27.67
3,Cc1ccc(C2COCCN2C(=O)c2ccc(C)s2)o1 (stereo not given),3.63
4,CCOC1CC2(CCN(Cc3nccn3C)CC2)C1,16.98
5,Cc1nc(N2CCN(C(=O)C3CC3)CC2)c2c(n1)c(C)nn2C,51.57
6,CN(C)C(=O)CN1CCC2(CCN(C(=O)N3CCCC3)CC2)C1=O,-4.75
7,CCN(CC)CCN1CCO[C@H]2[C@@H](OCc3ccccn3)CC[C@@H]21,-31.4
8,Cc1cccc(NCC(=O)Nc2cc(F)ccc2F)c1C(N)=O,38.91
9,CCOc1ncccc1CNS(=O)(=O)c1ccc2c(c1)CCCC(=O)N2,20.35
10,CSc1nc(C)cc(N2CCC(c3ncc[nH]3)CC2)n1,-69.92
11,CC(NC(=O)c1ccoc1)C(=O)N(C)Cc1cccc(C(F)(F)F)c1 (stereo not given),2.51
12,COc1cccc(N2CC3(CCN(c4ccncn4)C3)CC2=O)c1 (stereo not given),13.38
13,CC(Cn1cccn1)n1cnc2cccc(Cl)c2c1=O (stereo not given),33.52
14,CCCNC(=O)C(C)Oc1ccc(F)cc1 (stereo not given),23.68
15,CCc1cnc(NC2CCc3c(ccc(=O)n3C)C2)nc1 (stereo not given),-17.39
16,Cc1cnn(CC2CN(Cc3cccnc3)CCO2)c1 (stereo not given),41.76
17,Cc1cc(C)nc(N2CCN(Cc3nccn3C)CC2)n1,5.78
18,Cc1cncc(C2CCCN(C(=O)c3c[nH]c(=O)[nH]c3=O)C2)n1 (stereo not given),50.72
19,CCc1n[nH]c(C2CN(CCCS(C)(=O)=O)CCO2)n1 (stereo not given),24.65
20,Cn1cc(N2CCC3(CCCN(Cc4ccoc4)C3)C2=O)cn1 (stereo not given),25.4
21,CCOC[C@H]1CC[C@H]2[C@H](CCN2C(=O)c2ccncc2F)O1,0.82
22,OCC(O)CSCc1nnc(-c2cccc(F)c2)o1 (stereo not given),10.23
23,Cc1ccsc1CN1CCc2c(nc(N3CCCCC3C)[nH]c2=O)C1 (stereo not given),-17.99
24,CN1CCc2c(C#N)c(NCCCO)n3cnnc3c2C1,-9.74
25,Cc1ccccc1N1CCN(C(=O)CC(C)C)CC1,56.49
26,Cc1nn(C)c(Oc2ccc(Cl)cc2)c1CN1CCC(CN)C1 (stereo not given),64.9
27,CCS(=O)(=O)CC(=O)NC(C)c1ccccc1Oc1ccccc1 (stereo not given),-28.15
28,CCN(C)C[C@@H]1CN(S(=O)(=O)c2cccc(Cl)c2)C[C@@H]1CO,55.36
29,CN1CCN(CC2CC2)C(=O)c2cnc(N3CCC(CO)CC3)nc21,-13.87
30,O=C(CCSc1ccccc1F)NCc1cccnc1,-67.38
